Measured values from PubChem BioAssay (NCI).
The panel holds about 83,000 compounds, 20% with a hit somewhere; the sample as a whole holds those more often.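 Results are percent growth after 48 hours of single-concentration exposure. 100 means growth as in untreated cells, lower positive values show inhibition; negative values down to -100 show cell death.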 Values without a mark were called inactive. Calls of active or inactive are those of the source. The calls were made as follows: active = growth percent below 10; inactive = the rest.

What was measured:
Assay in all cases: NCI-60 one-dose screen, 48 h (100 = growth as untreated, 0 = no growth, -100 = all killed)
Conditions in all cases: 10 µM unless noted
NCI-H23 lung = test system: NCI-H23 lung
NCI-H226 lung = test system: NCI-H226 lung
NCI-H322M lung = test system: NCI-H322M lung
HOP-62 NSCLC = test system: HOP-62 NSCLC
NCI-H460 lung = test system: NCI-H460 lung
HOP-92 NSCLC = test system: HOP-92 NSCLC
NCI-H522 lung = test system: NCI-H522 lung
A549/ATCC NSCLC = test system: A549/ATCC NSCLC
786-0 renal = test system: 786-0 renal
COLO 205 colon = test system: COLO 205 colon
DU-145 prostate = test system: DU-145 prostate
K-562 leukemia = test system: K-562 leukemia
MALME-3M melanoma = test system: MALME-3M melanoma
MDA-MB-231 breast = test system: MDA-MB-231 breast
RXF 393 renal = test system: RXF 393 renal
SF-268 CNS = test system: SF-268 CNS
SF-295 CNS = test system: SF-295 CNS
SF-539 CNS = test system: SF-539 CNS
UACC-257 melanoma = test system: UACC-257 melanoma
M14 melanoma = test system: M14 melanoma

| Compound | growth (NCI-H23 lung) | growth (NCI-H226 lung) [%] | growth (NCI-H322M lung) | growth (HOP-62 NSCLC) | growth (NCI-H460 lung) | growth (HOP-92 NSCLC) | growth (NCI-H522 lung) | growth (A549/ATCC NSCLC) | growth (786-0 renal) | growth (COLO 205 colon) | growth (DU-145 prostate) | growth (K-562 leukemia) | growth (MALME-3M melanoma) | growth (MDA-MB-231 breast) | growth (RXF 393 renal) | growth (SF-268 CNS) | growth (SF-295 CNS) | growth (SF-539 CNS) | growth (UACC-257 melanoma) | growth (M14 melanoma) |
| --- | --- | --- | --- | --- | --- | --- | --- | --- | --- | --- | --- | --- | --- | --- | --- | --- | --- | --- | --- | --- |
| COc1cc2cc(NCc3cccc(Cl)c3)nc(C)c2cc1OC | 22.6% | 35.8 | 37.4% | 51.4% | 22.7% | 57.8% | 18.3% | 41.3% | 39.9% | 31.6% | 62.8% | 8.28% (active) | 80.6% | 41.6% | 40.3% | 41.3% | 26.1% | 5.02% (active) | 69.8% | 29.4% |
| CS(=O)(=O)Nc1cncc(-c2ccc3ncnc(Nc4cncc(Cl)c4)c3c2)c1 | 80% | 80.8 | 71.7% | 73.4% | 103% | 31.5% | 50.2% | 81.7% | 82.3% | 93.8% | 88.4% | 100% | 65.1% | 77.1% | 87.3% | 68.1% | 97.1% | 74.6% | 67.9% | 93.1% |
| N#Cc1c(-c2ccccc2)cc(-c2ccccc2)n(CCCC(=O)Nc2ccccc2N)c1=O | 73.5% | 73.9 | 102% | 64.7% | 33.5% | 62.1% | 32.4% | 57.4% | 63.9% | 92.3% | 87.4% | 20.2% | 47.4% | 69.9% | 55.8% | 59.5% | 35.1% | 52.5% | 78.2% | 39.8% |
| Nc1nc2ccccc2c2c1S(=O)(=O)c1ccc(Cl)cc1C2=O | 37.9% | 63.1 | 63% | 30.2% | 23.5% | -25.4% (active) | -73.5% (active) | 46.8% | 16.2% | -18% (active) | 26.3% | 11.5% | -21% (active) | 17.5% | 10.2% | 24.4% | 31.8% | 11.2% | 24.7% | 17.8% |
| O=C(/C=C/c1cccc(Cl)c1)c1cccc(OCCCOc2cccc(C(=O)/C=C/c3cccc(Cl)c3)c2)c1 | 89.2% | 96.3 | 106% | 102% | 103% | 66.8% | 87.4% | 100% | 98.8% | 106% | 108% | 86.9% | 116% | 94.9% | 104% | 98.8% | 95.1% | 106% | 102% | 89.9% |
| Cc1ccc(-c2nc(N3CCCNCC3)c3oc(-c4ccccc4)nc3n2)cc1 | 9.93% (active) | 93.1 | -70.4% (active) | -55.3% (active) | -67.9% (active) | -27.1% (active) | -74.6% (active) | -87.8% (active) | -89.8% (active) | -80.9% (active) | -15.2% (active) | -63.6% (active) | -92.4% (active) | -91.7% (active) | -74.3% (active) | -42.9% (active) | -89.6% (active) | -91.4% (active) | -82.2% (active) | -94.7% (active) |
| O=C1c2ccc3c4c5ccc(c24)C(=O)N1CCCOCCCCOCCCNCc1ccc(cc1)CNCCCOCCCCOCCCN(C3=O)C5=O | -52.3% (active) | 72.8 | 0.552% (active) | 33.6% | 3.03% (active) | 45.8% | -39.2% (active) | -40.1% (active) | -6.67% (active) | -71% (active) | 8.84% (active) | -19.3% (active) | -90.7% (active) | -11.7% (active) | 30.3% | 2.25% (active) | 91.5% | -85.7% (active) | -78.9% (active) | -85.3% (active) |
| NS(=O)(=O)c1ccccc1NC(=O)Nc1nc2ccccc2s1 | 90.8% | 91.5 | 98% | 96.1% | 103% | 99.1% | 91.9% | 101% | 98% | 109% | 106% | 97.5% | 91.9% | 97% | 98.4% | 98.1% | 94.6% | 95.8% | 102% | 93.5% |
| COC(=O)/C=C1/SC(=Nc2cccc(OC)c2)N(CCc2c[nH]c3ccc(O)cc23)C1=O | 76.1% | 89.6 | 95.2% | 69.8% | 61.3% | 50.4% | 54.3% | 87.3% | 74.3% | 106% | 33.1% | 34.1% | 79.5% | 66.6% | 52.6% | 67% | 81.4% | 72.4% | 57.7% | 51.3% |
| O=C1c2c(c3c4ccccc4[nH]c3c3ccc4ccccc4c23)C(=O)N1CCN1CCOCC1 | 32.6% | 61.4 | 51.8% | 45.8% | 2.17% (active) | 66.1% | 29.1% | 28.8% | 52.5% | 55.5% | 39.7% | 10.9% | 44.5% | 69.5% | 18% | 56.8% | 29.1% | 51.7% | 79.7% | 36.8% |
| COC(=O)c1c2c(c(C)[n+]([O-])c1C)C(=O)C(NCc1cccc(OC)c1)=CC2=O | 25.4% | 83.2 | 22.6% | 53.2% | 14.6% | 54.5% | 10.8% | 12.9% | 54.3% | -63.4% (active) | 54.8% | 13.7% | -89.9% (active) | 5.97% (active) | 38.7% | 36.8% | 69.9% | 11.4% | -25.5% (active) | 12.9% |
| O=[N+]([O-])c1cccc(-c2nc3cc4nc5ccccc5[nH]c4cc3n2)c1 | 90.1% | 105 | 97.7% | 95.7% | 112% | 113% | 92.6% | 92.6% | 91.9% | 114% | 106% | 90.9% | 113% | 110% | 115% | 98.2% | 100% | 106% | 98.3% | 103% |
| CCOC(=O)n1cc(-c2nonc2-c2cn(C(=O)OCC)c3ccc(Br)cc23)c2ccccc21 | 67.9% | 79.4 | 70% | 72.3% | 81.6% | 63.2% | 70.6% | 74.4% | 90.6% | 84.2% | 93.9% | 78% | 83% | 74% | 94.2% | 82% | 72.4% | 98.4% | 93.6% | 78.8% |
| Nc1n[nH]c2cccc(C#Cc3cccc(C(=O)Nc4cc(C(F)(F)F)cc(C(F)(F)F)c4)c3)c12 | 73.8% | 42.7 | 96.7% | 93.8% | 76.5% | 36.9% | 35.1% | 80.4% | 103% | 81% | 91.5% | 4.87% (active) | 53.4% | 51.9% | 50.5% | 68.8% | 77.9% | 53.3% | 71.6% | 34.1% |
| COc1ccc(-c2nn(-c3cccc(Cl)c3)cc2-c2cc(-c3ccc(Br)cc3)nc(N)n2)cc1 | 87.3% | 86 | 80.4% | 88% | 93.9% | 91% | 68.3% | 81.2% | 88.1% | 102% | 107% | 94.2% | 102% | 81.9% | 111% | 101% | 99.1% | 103% | 104% | 92.8% |
